Screens as filed in PubChem.
Hits are enriched below; roughly 1.7% of the tested compounds scored in any of these assays.
MRP reversal: compounds reversing MRP-mediated drug resistance; AID 602; differential viability (reversal), % at 10 µM; H69AR cells + 2 uM doxorubicin, CellTiter-Glo, 72 h; 0.04% of 85,000 active;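 active means viability drop by adding the cancer drug above about 55%, with treated viability meeting a 40% cutoff, limit read from the data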;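 further: viability without doxorubicin minus viability with 2 µM doxorubicin for each compound; larger differential means the compound sensitizes cells more to doxorubicin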
MRP1 act: activates MRP-1 | viability increase, % at 10 µM | AID 799 | 0.61% of 140,000 active | H69AR cells + doxorubicin, viability rescue, CellTiter-Glo;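 active means viability gain under doxorubicin at or above a set limit, the compound median plus 3 SD, cut at about 4.7% in these data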;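 further: MRP-1 overexpressing cells given doxorubicin 25 µM after compound pretreatment; 18-22 h compound pretreatment then 72 h with doxorubicin before readout; 0% = doxorubicin-only wells and 100% = vehicle-treated cells without doxorubicin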
GALR2 ag: agonists of human galanin receptor 2 (GALR2); GALR2-expressing cells, agonist activation read-out; activation, % (concentration not given with the values); 0.48% of 140,000 active; in the data active means activation above about 5%, passing the limit was not always enough;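 further: 0% = vehicle buffer wells and 100% = reference agonist at full effect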
S1P2 blocker: blocks the human S1P2 receptor | O95136 | cell-based S1P2 antagonist assay, inhibition at 5 uM | inhibition, % at 5 µM | 0.21% of 97,000 active | AID 736; in the data active means inhibition above about 45%;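 further: CRE beta-lactamase reporter cells expressing human S1P2 stimulated with S1P; 0% = agonist at EC80 alone and 100% = agonist plus reference antagonist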
Target sequence (O95136 whole entry, looked up): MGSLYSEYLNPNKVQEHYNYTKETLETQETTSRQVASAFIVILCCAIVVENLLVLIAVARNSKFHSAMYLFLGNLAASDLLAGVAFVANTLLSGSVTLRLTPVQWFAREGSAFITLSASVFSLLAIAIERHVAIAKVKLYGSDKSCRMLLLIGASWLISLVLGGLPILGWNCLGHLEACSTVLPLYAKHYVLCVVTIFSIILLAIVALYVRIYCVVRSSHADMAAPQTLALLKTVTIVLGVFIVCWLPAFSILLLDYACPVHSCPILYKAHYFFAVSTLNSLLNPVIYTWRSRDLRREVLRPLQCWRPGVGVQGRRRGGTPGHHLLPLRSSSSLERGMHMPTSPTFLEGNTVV
S1P2 ag: activates the human S1P2 receptor | O95136 | S1P2-expressing cell line, agonist reporter read-out | activation, % at 4.5 µM | 0.46% of 97,000 active | AID 729; in the data active means activation above about 16%;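 further: 0% = vehicle low control and 100% = maximal reference agonist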
GALR2 antag: antagonists of human galanin receptor 2 (GALR2); GALR2-expressing cells, antagonist mode; inhibition, % at 4 µM; 0.39% of 140,000 active; in the data active means inhibition above about 27%;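 further: cells stimulated with galanin 1-16 at roughly its EC80; 0% = agonist challenge control and 100% = basal control without agonist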
Starred values were filed as active, the others as inactive; . = no result given.

SMILES	MRP reversal	MRP1 act	GALR2 ag	S1P2 blocker	S1P2 ag	GALR2 antag
CC1=C(C(=O)OCCNC(=O)c2ccccc2O)C(c2ccccc2[N+](=O)[O-])C(C(=O)OCC2CCCO2)=C(C)N1 (configuration not stated)	.	-2	0	.	.	-12
COc1ccc(-n2nc(C(=O)Nc3ccc4c(c3)OCO4)c3ccccc3c2=O)c(OC)c1	-3	-2	-2	.	.	5
CCOc1ccccc1CNC(=O)c1cc2oc3ccccc3c2n1CC	12	7.6*	-3	-4	-4	3
COc1ccc(OC)c(C2C(C(=O)Nc3nc4ccccc4s3)=C(C)NC3=C2C(=O)CCC3)c1 (configuration not stated)	.	0	14*	-20	24*	1
Cc1ccccc1OCCNC(=O)/C=C/c1ccccc1	.	-1	0	.	.	-3
COc1ccccc1N(C(=O)c1snc(C(N)=O)c1N)C(C(=O)NCCC(C)C)c1ccco1 (configuration not stated)	7	0	-2	-8	-2	-2
C(=C\c1ccccc1)/CSc1nnc(-c2ccccc2)n1Cc1ccco1	-40	-3	-2	-10	53*	-3
O=c1cc(O)c2c(=O)n(-c3ccccc3)c3c(c2o1)CCCCC3	.	-4	-1	.	.	6
COc1ccc(Cc2nnc(N/N=C/c3ccc(O)cc3O)[nH]c2=O)cc1OC	.	6.0*	-1	.	.	-2
Cc1cc(C)n(CCC(=O)N/N=C/c2ccccc2O)n1	.	5.6*	-2	.	.	18
O=c1cc(CNCCCO)c2ccccc2[nH]1	-15	0	0	-8	23*	-1
Cc1noc(C)c1COC(=O)[C@H](C)NS(=O)(=O)c1ccc(Cl)c(Cl)c1	12	0	14*	-14	-3	-8
CCOC(=O)C(C(=O)Nc1cccc(C)n1)C1CCCCC1 (configuration not stated)	1	3	-5	-12	-7	9
CC(=O)c1nn(-c2cccc(Br)c2)cc1C(=O)c1ccc(Cl)cc1	.	-5	7.5*	.	.	-10
COc1cc2c(cc1OC)C1=C(C#N)CC/C(=N\S(=O)(=O)c3cccc(Cl)c3)N1CC2	-14	-4	0	-41	49*	5
COc1cccc(C2C(C(=O)Nc3nc4ccccc4s3)=C(C)NC3=C2C(=O)CC(C)(C)C3)c1OC (configuration not stated)	.	7.9*	6	-17	11	1
O=C(CCCCl)NC1=NN(c2ccccc2)C(=O)C1	.	7.3*	-1	.	.	10
Cc1onc(-c2ccccc2)c1C(=O)NNC(=S)NC(=O)/C=C/c1cccs1	.	-2	-2	.	.	10
CC(C)CNC(=S)N(Cc1ccco1)Cc1cc2cc3c(cc2[nH]c1=O)OCCO3	.	-4	0	.	.	-5
Cc1ccc(NC2=CC(=O)CC(c3ccccc3)C2)cc1 (configuration not stated)	.	-4	2	.	.	-7
CCOC(=O)c1ccc(-n2nc(C(F)(F)F)c3c(C)cc(=O)oc32)cc1	-11	.	-3	0	-4	-4
CC(=O)c1cc2c(cc1NC(=O)c1cc(C)nn1-c1ccccc1)OCO2	-9	-4	15*	.	.	9
CCOC(=O)c1c(C)[nH]c(C(=O)COC(=O)CCC2CCCC2)c1C	.	0	0	6	-4	1
N=c1c(C(=O)NCc2ccco2)cc2c(=O)n3ccccc3nc2n1Cc1ccc(Cl)cc1	-9	-5	5.2*	-37	29*	-23
O=S(=O)(NNc1ccc(Cl)nn1)c1ccc(F)cc1	.	2	0	.	.	4
SMILES	MRP reversal	MRP1 act	GALR2 ag	S1P2 blocker	S1P2 ag	GALR2 antag
CC(Sc1nncn1C)C(=O)Nc1ccc(Cl)cn1 (configuration not stated)	.	4.9*	0	.	.	8
O=C(Nc1ccc(N2CCOCC2)cc1)Nc1ccc2nc(-c3ccco3)c(-c3ccco3)nc2c1	-7	-3	0	-8	0	32*
COc1ccc(CCNC(=O)Cc2ccc(OCc3ccccc3)c(OC)c2[N+](=O)[O-])cc1OCc1ccccc1	.	-2	0	-16	0	-21
NS(=O)(=O)c1ccc(NC(=S)Nc2nn(Cc3ccc(Cl)cc3Cl)cc2Cl)cc1	.	-2	1	.	.	-4
COCCCn1c(=N)c(C(=O)NC2CCCCC2)cc2c(=O)n3ccccc3nc21	-8	-3	16*	-56	32*	-26
CCOC(=O)C1=C(C)N(C)C(=S)NC1c1ccc(Cl)cc1Cl (configuration not stated)	.	-1	1	.	.	0
CCn1c(SCc2nc3ccccc3c(=O)[nH]2)nc2ccccc2c1=O	-11	-7	2	-9	15	-8
Cc1c(NC(=O)CSc2ccc(Cl)cc2)cccc1-c1nc2ncccc2o1	.	6.2*	-1	8	-5	-10
O=C(Nc1ccc(OC(F)(F)F)cc1)c1n[nH]c(Cn2cncn2)n1	.	4.9*	-3	3	-6	10
O=C(COC(=O)c1cc(S(=O)(=O)N2CCOCC2)ccc1F)c1ccc[nH]1	.	0	-2	.	.	-6
COc1ccc(Cl)cc1NC(=S)N1CCN(C(=O)c2ccco2)CC1	.	-1	-4	10	-3	1
COc1cc(/C=N\Nc2nc3ccccc3[nH]2)cc(OC)c1OC	.	-3	-2	-6	4	12
COc1ccc2c(c1)-c1nc(/N=C/c3ccc(O)c(OC)c3)sc1CC2	.	-2	-1	.	.	8
Cc1cc2c(=O)n(CC(=O)N3CCN(c4ccc(F)cc4)CC3)cnc2s1	18	-2	0	16	31*	-12
Cc1cccc(NC(NC(=O)c2ccccc2[N+](=O)[O-])C(Cl)(Cl)Cl)c1 (configuration not stated)	.	-1	-1	.	.	2
O=C(Nc1ccc2c(c1)OCCO2)C1CCN(C(=O)c2ccccc2)CC1	9	-3	-3	10	24*	3
Cc1ccc(S(=O)(=O)N2CCCC2C(=O)Oc2ccccc2)cc1 (configuration not stated)	17	-1	0	-2	36*	0
COc1ccc(C(=O)c2sc3nc(-c4ccccc4)ccc3c2N)cc1OC	.	0	0	57*	-14	20
CC(=O)NS(=O)(=O)c1ccc(NC(=O)c2ccc3c(c2)C(=O)N(CCC(C)C)C3=O)cc1	.	0	-1	.	.	1
O=C1NC(=O)C2(COC3(CCCC3)OC2)S1	-1	4.8*	-1	20	-9	14
COc1cccc(-n2nnnc2SCC(=O)Nc2ccc(C(C)=O)cc2)c1	10	2	0	-8	-2	20
Cc1cc2oc(=O)cc(CN3CCN(S(=O)(=O)c4cccs4)CC3)c2cc1C	.	0	-2	.	.	12
Cc1ccc(-c2nc(N/N=C/c3ccccc3[N+](=O)[O-])c3ccccc3n2)cc1	.	-2	-2	9	-3	-4
CCNC(=S)NNC(=O)c1cc(-c2cc(C)ccc2C)nc2ccccc12	.	-3	-2	21	-1	-5
Cc1nc(=O)c(-c2ccccc2)c(C)n1CCCO	.	-1	-2	-14	-1	5
COc1cc(NS(=O)(=O)c2ccc(N/C=C(\C#N)c3nc4cc(Cl)ccc4o3)cc2)nc(OC)n1	.	4.9*	0	-6	7	-25
CN(C)c1ccc(/C=N/n2ncc3ccccc32)cc1	0	-2	25*	.	.	-1
CCCCC(=O)Nc1ccc(NC(=O)c2ccc([N+](=O)[O-])cc2Cl)cc1OC	.	-2	-1	.	.	11
Cc1nc(=O)c(-c2ccccc2)c(C)n1-c1ccc(C(=O)O)cc1	-5	9.1*	-1	29	-3	0
